Measured values: PubChem BioAssay
Activity calls are given as the source filed them.

Assays:
[1] = test system: Wnt5a (protein binding on small-molecule microarray); experiment: Wnt5a binders on small-molecule microarray, primary screen, biophysical, 635/667 nm fluorescence (AID 1142); details: 635 nm fluorescence, higher = more signal;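 note: fluorescence read at 667 nm with signal to noise per printed feature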
[2] = cell viability in Huh7 cells, primary screen, cytotoxicity control for HCV replication inhibitor project, CellTiter-Glo luminescence, basal, 48 h (AID 1143); details: Huh7 HCV replicon, higher = more signal, called active from +8 up or from −8 down;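 note: Huh7 hepatoma cells carrying a hepatitis C replication reporter with no stimulus; test concentration not given here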
[3] = CREB reporter modulators without forskolin, primary screen, cell-based, PC12, CRE-LacZ reporter, unstimulated (AID 1145); details: no forskolin, luminescence, 4.5 h, higher = more signal, called active from +8 up or from −8 down
[4] = CREB reporter modulators under forskolin, primary screen, cell-based, PC12, CRE-LacZ reporter, forskolin-stimulated (AID 1146); details: luminescence, 4.5 h, higher = more signal, called active from +8 up or from −8 down;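 note: PC12 cells with 6xCRE LacZ reporter stimulated by forskolin 10 µM; beta-galactosidase reporter signal reflecting CREB driven transcription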
[5] = target: Streptavidin (Streptomyces avidinii) (UniProt P22629); experiment: streptavidin binders on small-molecule microarray, primary screen, artefact control for SMM compound annotation, biophysical, 635/667 nm fluorescence (AID 1147); details: streptavidin binding, higher = more signal;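 note: signal reflects streptavidin binding to arrayed compounds as a control protein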
Chain of Streptavidin (Streptomyces avidinii) (P22629 whole entry, looked up): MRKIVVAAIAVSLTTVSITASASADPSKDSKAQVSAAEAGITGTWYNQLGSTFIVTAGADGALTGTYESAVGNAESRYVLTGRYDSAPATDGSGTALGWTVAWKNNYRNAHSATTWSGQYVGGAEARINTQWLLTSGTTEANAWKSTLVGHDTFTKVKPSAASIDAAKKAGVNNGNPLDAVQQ

[6] = small-molecule binders of probe aInhba, primary screen, biochemical, small-molecule microarray, 635/667 nm fluorescence (AID 1148); details: higher = more signal;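 note: score merges 667nm spot fluorescence with signal-to-noise for antibody binding to printed compounds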
Torsin-1A (Homo sapiens) [7] = target: Torsin-1A (Homo sapiens) (UniProt O14656); experiment: torsin A binders from cell lysate, primary screen, small-molecule microarray, wild-type, 635/667 nm (AID 1149); details: COS7 hTOR1A-WT lysate, 635 nm fluorescence, higher = more signal
Chain of Torsin-1A (Homo sapiens) (O14656 whole entry, looked up): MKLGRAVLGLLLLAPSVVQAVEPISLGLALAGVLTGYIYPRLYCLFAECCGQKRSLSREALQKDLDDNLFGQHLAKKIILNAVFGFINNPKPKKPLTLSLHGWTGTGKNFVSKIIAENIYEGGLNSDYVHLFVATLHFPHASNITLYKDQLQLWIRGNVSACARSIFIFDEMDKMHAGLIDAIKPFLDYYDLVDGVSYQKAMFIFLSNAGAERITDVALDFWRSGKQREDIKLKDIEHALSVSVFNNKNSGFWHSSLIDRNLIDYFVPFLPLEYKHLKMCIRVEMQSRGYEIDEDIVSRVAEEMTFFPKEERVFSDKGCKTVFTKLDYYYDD

Torsin-1A (Homo sapiens) [8] = target: Torsin-1A (Homo sapiens) (UniProt O14656); experiment: small-molecule binders of mutant TOR1A in lysate, primary screen, cell lysate, small-molecule microarray, COS7 lysate, 635/667 nm fluorescence (AID 1150); details: COS7 hTOR1A mutant lysate, 635 nm fluorescence, higher = more signal;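 note: score pools 667 nm emission and signal to noise measuring lysate protein binding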
[9] = test system: Sonic hedgehog protein (Shh); experiment: small-molecule binders of Shh protein, primary screen, biochemical, small-molecule microarray, 635/667 nm fluorescence (AID 1151); details: small-molecule microarray binding, 635 nm fluorescence; higher = more signal;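 note: Shh protein binding to compounds spotted on small-molecule microarray slides; score combines spot fluorescence intensity with signal-to-noise across triplicate slides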
[10] = E. coli DRC41 culture turbidity changes, primary screen, E. coli filamentation inducer project, strain DRC41, OD650, 48 h (AID 1152);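 note: E. coli MC1000 strain DRC41 lacking acrAB efflux pump and sulA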; details: E. coli DRC41 (acrAB sulA), higher = more signal, called active from +8 up or from −8 down
[11] = small-molecule binders of probe aLefty1, primary screen, biochemical, small-molecule microarray, 635/667 nm fluorescence (AID 1153); details: higher = more signal;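 note: score merges spot fluorescence with signal-to-noise ratio from the scanned slide images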
[12] = PSAC antagonists in infected red cells, primary screen, cell-based, P. falciparum Indochina, OD700, 1 h (AID 1154); details: P. falciparum Indochina infected RBC osmotic lysis, higher = more signal, called active from +8 up or from −8 down
[13] = PSAC antagonists in infected red cells, primary screen, cell-based, P. falciparum Indochina, OD700, 2 h (AID 1155);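 note: lysis reports solute entry through the parasite surface anion channel PSAC; channel blockers reduce lysis of infected cells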; details: P. falciparum Indochina infected erythrocytes, osmotic lysis OD700; higher = more signal, called active from +8 up or from −8 down
[14] = osmotic lysis modulators in infected erythrocytes, primary screen, PSAC antagonist project, cell-based, P. falciparum Indochina, OD700, 3 h (AID 1156); details: higher = more signal, called active from +8 up or from −8 down
[15] = PSAC antagonists in infected red cells, primary screen, cell-based, P. falciparum Indochina, OD700, 18 h (AID 1157); details: P. falciparum Indochina infected erythrocytes, osmotic lysis OD700, 18 h; higher = more signal, called active from +8 up or from −8 down
[16] = modulators of S6 phosphorylation in cells, primary screen, cell-based, A549, cytoblot, luminescence, serum-stimulated (AID 1158); details: A549 phospho-S6 cytoblot, 5 h, higher = more signal;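 note: serum-stimulated A549 lung adenocarcinoma cells; signal is phosphorylated S6 detected by cytoblot immunostaining with HRP secondary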
[17] = target: NADPH oxidase 2 (Homo sapiens) (UniProt P04839); experiment: NOX2-dependent H2O2 signal modulators, primary screen, NOX inhibitor project, cell-based, HEK293-NOX2, PMA-stimulated, Amplex Red fluorescence (AID 1159); details: 45 min, higher = more signal, called active from +8 up or from −8 down; note: test concentration not given here
Chain of NADPH oxidase 2 (Homo sapiens) (P04839 whole entry, looked up): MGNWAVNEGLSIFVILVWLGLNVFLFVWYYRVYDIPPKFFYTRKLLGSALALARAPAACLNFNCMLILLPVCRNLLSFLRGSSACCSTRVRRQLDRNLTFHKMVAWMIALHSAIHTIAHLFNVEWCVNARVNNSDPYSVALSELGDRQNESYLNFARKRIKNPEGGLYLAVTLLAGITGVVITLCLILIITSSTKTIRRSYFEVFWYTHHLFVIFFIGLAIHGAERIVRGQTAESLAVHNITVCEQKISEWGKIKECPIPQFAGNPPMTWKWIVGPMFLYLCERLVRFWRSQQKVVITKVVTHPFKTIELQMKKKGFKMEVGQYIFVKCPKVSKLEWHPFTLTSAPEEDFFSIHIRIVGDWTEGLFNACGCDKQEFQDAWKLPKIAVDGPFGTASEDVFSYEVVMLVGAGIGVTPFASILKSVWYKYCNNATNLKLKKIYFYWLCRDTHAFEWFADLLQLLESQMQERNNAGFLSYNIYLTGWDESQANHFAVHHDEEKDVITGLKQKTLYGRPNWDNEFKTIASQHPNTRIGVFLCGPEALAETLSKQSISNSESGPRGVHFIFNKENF

[18] = target: NADPH oxidase 4 (Homo sapiens) (UniProt Q9NPH5); experiment: NOX4-dependent H2O2 signal modulators, primary screen, NOX inhibitor project, cell-based, HEK293-NOX4, tetracycline-induced, Amplex Red fluorescence (AID 1160); details: 45 min, higher = more signal, called active from +8 up or from −8 down
Chain of NADPH oxidase 4 (Homo sapiens) (Q9NPH5 whole entry, looked up): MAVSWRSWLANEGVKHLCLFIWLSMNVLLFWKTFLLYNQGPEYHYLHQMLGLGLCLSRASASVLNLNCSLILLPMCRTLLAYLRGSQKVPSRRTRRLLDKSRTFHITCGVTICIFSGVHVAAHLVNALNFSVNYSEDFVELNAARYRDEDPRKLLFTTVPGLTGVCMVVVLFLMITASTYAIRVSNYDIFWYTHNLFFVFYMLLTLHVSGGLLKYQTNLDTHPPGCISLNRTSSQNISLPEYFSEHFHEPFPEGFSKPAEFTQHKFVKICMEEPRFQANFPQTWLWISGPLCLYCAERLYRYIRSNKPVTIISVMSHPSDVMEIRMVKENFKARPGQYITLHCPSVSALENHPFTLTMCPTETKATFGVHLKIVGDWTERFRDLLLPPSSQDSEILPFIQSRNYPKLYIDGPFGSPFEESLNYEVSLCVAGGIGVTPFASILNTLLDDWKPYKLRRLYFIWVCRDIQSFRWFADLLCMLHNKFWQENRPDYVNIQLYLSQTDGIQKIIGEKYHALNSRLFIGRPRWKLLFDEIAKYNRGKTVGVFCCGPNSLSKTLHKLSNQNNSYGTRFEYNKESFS

[19] = target: NADPH oxidase 5 (Homo sapiens) (UniProt Q96PH1); experiment: NOX5-dependent H2O2 signal modulators, primary screen, NOX inhibitor project, cell-based, HEK293-NOX5, Amplex Red fluorescence (AID 1161); details: HEK293-NOX5, ionomycin, 45 min, higher = more signal
Chain of NADPH oxidase 5 (Homo sapiens) (Q96PH1 whole entry, looked up): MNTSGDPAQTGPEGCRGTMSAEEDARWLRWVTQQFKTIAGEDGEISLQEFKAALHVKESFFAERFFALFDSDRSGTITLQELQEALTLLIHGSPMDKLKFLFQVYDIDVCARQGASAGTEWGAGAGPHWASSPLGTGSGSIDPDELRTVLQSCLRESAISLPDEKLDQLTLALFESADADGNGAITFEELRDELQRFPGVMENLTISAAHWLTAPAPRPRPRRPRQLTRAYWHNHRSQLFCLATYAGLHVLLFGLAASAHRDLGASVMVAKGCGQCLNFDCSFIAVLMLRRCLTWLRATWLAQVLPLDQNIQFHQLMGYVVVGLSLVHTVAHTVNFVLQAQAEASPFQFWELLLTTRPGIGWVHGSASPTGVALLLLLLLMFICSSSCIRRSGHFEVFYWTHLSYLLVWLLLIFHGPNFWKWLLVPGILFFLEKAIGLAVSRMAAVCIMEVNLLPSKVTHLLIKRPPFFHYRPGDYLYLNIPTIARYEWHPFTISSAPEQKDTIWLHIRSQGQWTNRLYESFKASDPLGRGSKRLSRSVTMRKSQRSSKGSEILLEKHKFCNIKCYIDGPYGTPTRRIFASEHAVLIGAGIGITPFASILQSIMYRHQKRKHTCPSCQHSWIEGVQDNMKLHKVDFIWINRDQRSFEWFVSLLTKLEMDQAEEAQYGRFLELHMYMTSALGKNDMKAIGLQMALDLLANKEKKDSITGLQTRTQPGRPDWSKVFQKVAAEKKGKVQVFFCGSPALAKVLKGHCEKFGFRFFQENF

[20] = A549 cell viability effects, profiling panel, calcein-AM fluorescence, 48 h, basal (AID 1162); details: higher = more signal; note: test concentration not given here

SMILES | composite z-score [1] | z-score [2] | z-score [3] | z-score [4] | composite z-score [5] | composite z-score [6] | composite z-score (Torsin-1A (Homo sapiens) [7]) | composite z-score (Torsin-1A (Homo sapiens) [8]) | composite z-score [9] | z-score [10] | composite z-score [11] | z-score [12] | z-score [13] | z-score [14] | z-score [15] | z-score [16] | z-score [17] | z-score [18] | z-score [19] | z-score [20]
C=C[C@H](OC)[C@@H](OC(=O)Nc1ccc(OC)cc1)c1ccc(OC)c(O)c1 | -0.307 | -0.088 (inactive) | 2.03 (inactive) | -1.53 (inactive) | -1.38 | -0.348 | -0.86 | -0.657 | 0.149 | 2.02 (inactive) | -0.0984 | 1.27 (inactive) | -1.23 (inactive) | -1.84 (inactive) | -1.83 (inactive) | -0.443 | -2.28 (inactive) | -1.92 (inactive) | -2 | 0.29
C#CCOc1ccc(C[C@H]2C(=O)O[C@H](Cc3ccccc3)[C@H](/C=C/C3CC3)N2CC#C)cc1 | -0.245 | -2.48 (inactive) | -0.414 (inactive) | 0.741 (inactive) | -0.0298 | -0.183 | 0.498 | 0.212 | 0.145 | 2.04 (inactive) | -0.279 | 0.57 (inactive) | -0.251 (inactive) | -0.372 (inactive) | -0.383 (inactive) | 0.242 | -0.21 (inactive) | 0.764 (inactive) | -1.52 | -0.743
NCCCCCNC(=O)[C@H]1C[C@H]2C(=O)NCC(=O)N2[C@H]1c1ccc(O)cc1 | 0.518 | -0.108 (inactive) | 0.679 (inactive) | 0.407 (inactive) | 1.72 | -0.0419 | 1.69 | 0.376 | 2 | 1.01 (inactive) | -0.147 | 0.365 (inactive) | 0.113 (inactive) | -1.79 (inactive) | 0.252 (inactive) | -0.565 | 0.653 (inactive) | -1.24 (inactive) | 0.566 | -0.0704
O=C(O)[C@H]1C[C@H]2C(=O)NCC(=O)N2[C@H]1c1cccc(OCCO)c1 | 0.0144 | -0.812 (inactive) | 0.285 (inactive) | -0.736 (inactive) | 0.42 | 0.263 | 0.836 | 0.654 | 0.821 | 2.08 (inactive) | 1.24 | 9.23 (active) | 1.29 (inactive) | -1.73 (inactive) | 0.818 (inactive) | 0.617 | 1.81 (inactive) | 1.52 (inactive) | 1.61 | -0.24
CCCCC(=C=CC[C@@H](O)c1ccc(OCCO)cc1)C[C@@H](O)c1cc(Cl)cc(Cl)c1O | 0.145 | -2.71 (inactive) | 14.3 (active) | -2.04 (inactive) | 0.414 | 0.0536 | -0.0726 | 1.01 | 0.184 | 1.55 (inactive) | -0.147 | 20.3 (active) | 4.24 (inactive) | 1.41 (inactive) | 0.159 (inactive) | 0.903 | 0.444 (inactive) | 0.55 (inactive) | -1.14 | 2.24
